Reference: PubChem BioAssay (NCATS)
Records with an inconclusive call do not appear. Where a call stands in place of a potency, no number is given. Active and inactive are the calls of the source. Calls follow the shape of the dose curve; as a rule, active = well fitted cell-killing curve with a large enough effect; inconclusive = small, poorly fitted or top-dose-only effect; inactive = no such curve, though single readings can be large or run the other way.

Experiment: qHTS of pediatric cancer cell lines to identify multiple opportunities for drug repurposing: Primary screen for Rh41 cells (AID 1347108);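 also: luminescence drop marks cytotoxic hits; nearly all actives have a fitted effect of over 70% in size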
Conditions: Rh41 rhabdomyosarcoma viability, CellTiter-Glo luminescence, 48 h; series mostly up to 46 µM
Source text: Drug repurposing or repositioning has been offered as a strategy for drug development in oncology programs. This approach has special potential for childhood cancers and other rare or orphan diseases, where the expected return on new drug development has been a disincentive to pharmaceuticals. […] In this project we exploit the poly-pharmacology of drugs to discover new indications via phenotypic screening of a panel of 19 well-characterized cell lines derived from solid tumors seen in children and adolescents. The goal is to identify approved drugs with previously unrecognized anticancer properties that has the potential to reveal new mechanisms and biological processes involved in carcinogenesis or drug resistance. We employed a titration-based paradigm (quantitative high-throughput screening or qHTS), where all compounds were tested at multiple concentrations for their effect on cell viability. Concentration-response curves (CRCs) were derived directly from the primary screen, and both potency and efficacy values were used to identify compounds with robust bioactivity profiles. We screened the NIH Chemical Genomics Center (NCGC) Pharmaceutical Collection (NPC) and Mechanism Interrogation Plate (MIPE) small molecule collections of approved and investigational compounds against these cell lines; and measured metabolically active cells after 48 hours of compound treatment as a proxy for cell viability. […] Assay Submitter: Nathalia J. Martinez, National Center for Advancing Translational Sciences, National Institutes of Health, Rockville, MD, USA; email: natalia.martinez@nih.gov Shen, M et al. Quantitative high-throughput phenotypic screening of pediatric cancer cell lines identifies multiple opportunities for drug repurposing. Oncotarget 2017 Dec 19;9(4):4758-4772. PMID 29435139.
The cells were obtained from University of North Carolina (UNC), Pediatric Preclinical Testing Program (PPT), and Coriell Institute (CI). qHTS cell viability assay: Cells were assayed in growth media at a density of 500-1,000 cells/well. Five microliters of cells were dispensed into 1,536-well, white, solid-bottom, TC-treated plates (Greiner Bio One) using a multidrop dispenser and incubated at 37 degrees C, 5% CO2, under a humidified atmosphere for 5 hours. Twenty-three nanoliters of compounds and controls (neutral control DMSO or positive control bortezomib at final concentration of 2.3 µM) were subsequently transferred by Kalypsys pintool. For primary screens, the MIPE collection was tested at 11-point dilutions (final concentrations range from 0.78 nM to 46 µM) and the NPC collection at 8-point dilutions (final concentrations range from 0.59 nM to 46 µM). Compounds tested in follow-up screens were assayed at 11-point dilutions. Cells were incubated for 48 hours, followed by addition of 3 µL of CellTiter-Glo (Promega). After a 15 min incubation at room temperature, samples were analyzed for luminescence intensity using a ViewLux High-throughput CCD imager equipped with clear filters.

| Structure (SMILES) | Potency |
| --- | --- |
| CCOc1cc(OCC)c(C(=O)CCC(=O)O)cc1OCC | inactive |
| CC1(C)OC[C@@H]2O[C@@]3(C(=O)O)OC(C)(C)O[C@H]3[C@@H]2O1 | inactive |
| CC(CNC1CCCCC1)OC(=O)c1ccccc1 (stereo not given) | inactive |
| O=C(c1ccc(F)cc1)C1CCN(CCn2c(=S)[nH]c3ccccc3c2=O)CC1 | inactive |
| CC(=O)O[C@H]1C[C@@H]2CC[C@@H]3[C@H](CC[C@@]4(C)[C@H]3C[C@H]([N+]3(C)CCCCC3)[C@@H]4OC(C)=O)[C@@]2(C)C[C@@H]1N1CCCCC1 | inactive |
| C=C[C@@]1(C)CC(=O)[C@]2(O)[C@@]3(C)[C@@H](O)CCC(C)(C)[C@@H]3[C@H](O)[C@H](OC(C)=O)[C@@]2(C)O1 | inactive |
| OC[C@H]1O[C@@H](Oc2ccc(O)cc2)[C@H](O)[C@@H](O)[C@@H]1O | inactive |
| CCN(CC)CCOc1ccccc1C(=O)CCc1ccccc1 | inactive |
| O=[N+]([O-])c1ccc(/C=N\O)o1 | inactive |
| Cc1cc(C)cc(OCC2CNC(=O)O2)c1 (stereo not given) | inactive |
| Cc1cc(NS(=O)(=O)c2ccc(N)cc2)nc(C)n1 | inactive |
| CN1CCC(OC(c2ccccc2)c2ccccc2)CC1 | inactive |
| FC(F)(F)C(F)(F)C(F)(F)C(F)(F)C(F)(F)C(F)(F)C(F)(F)C(F)(F)Br | inactive |
| C/C=C/C=N/NC(=O)c1ccncc1 | inactive |
| CCCCN=C(N)N=C(N)N | inactive |
| Nc1ccc(S(=O)(=O)NCc2ccccc2)cc1 | inactive |
| COc1cc(C(=O)N2CCCCCCC2)cc(OC)c1OC | inactive |
| O=C(O)CCC(=O)Nc1ccc(S(=O)(=O)Nc2nccs2)cc1 | inactive |
| CCN1CCCC(OC(=O)C(c2ccccc2)c2ccccc2)C1 (stereo not given) | inactive |
| CC(=O)Nc1ncc([N+](=O)[O-])s1 | inactive |

| Structure (SMILES) | Potency |
| --- | --- |
| CCOc1ccccc1OCCN[C@H](C)Cc1ccc(OC)c(S(N)(=O)=O)c1 | inactive |
| COc1cc(NS(=O)(=O)c2ccc(N)cc2)ncn1 | inactive |
| Cl/C(=C\n1cncn1)c1ccc(Cl)cc1Cl | inactive |
| COc1ccccc1N1CCN(CCCCNC(=O)c2ccc(-c3ccc(C(C)=O)cc3)cc2)CC1 | inactive |
| CCC1NC(=O)c2cc(S(N)(=O)=O)c(Cl)cc2N1 (stereo not given) | inactive |
| COc1ccc(/C=N/NC(=O)c2ccncc2)cc1OC | inactive |
| CCC(CC)(CC(=O)Nc1cccc(/C=C/c2nc(C3CCC3)cs2)c1)C(=O)O | inactive |
| CCc1cc(Cl)c(OC)c(C(=O)NC[C@@H]2CCCN2CC)c1O | inactive |
| CCCc1ncc(C[n+]2ccccc2C)c(N)n1 | inactive |
| CN(Cc1ccc(C(C)(C)C)cc1)Cc1cccc2ccccc12 | inactive |
| Cc1ncc(CO)c(C=O)c1O | inactive |
| FC1(F)C(F)(F)C(F)(F)C2(F)C(F)(F)C(F)(F)C(F)(F)C(F)(F)C2(F)C1(F)F (stereo not given) | inactive |
| C#C[C@]1(O)CC[C@H]2[C@@H]3CCc4cc(OC)ccc4[C@H]3CC[C@@]21C | inactive |
| Oc1ccccc1C=NCc1ccccc1 | inactive |
| NCc1ccccc1Sc1ccccc1CO | inactive |
| CCCCCCCCCCC[C@@H](C[C@@H]1OC(=O)[C@H]1CCCCCC)OC(=O)[C@H](CC(C)C)NC=O | inactive |
| CCc1ccc(C(=O)C(C)CN2CCCCC2)cc1 (stereo not given) | inactive |
| COc1ccc(C(Cl)=C(c2ccc(OC)cc2)c2ccc(OC)cc2)cc1 | inactive |
| COc1ccc2c(c1)c1c3n2CCN(C)C3=NCC1 | inactive |
| CC(=O)NC(=O)c1ccccc1O | inactive |
